Screening data: PubChem, National Center for Advancing Translational Sciences (NCATS)
Pf growth 96h: Primary qHTS for delayed death inhibitors of the malarial parasite plastid, 96 hour incubation | P. falciparum luciferase reporter growth, 96 h | Potency, µM (titrated, usually from 28.7 µM), without a hit: top-dose activity change, negative = inhibition, hits mostly inhibitors | 6.9% of 320,000 active
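Two-generation exposure (96 h) targets delayed-death phenotype. Reporter parasites carrying integrated firefly luciferase, in red cells at 2% hematocrit and 0.05% parasitemia final, kept at 37 C, 5% CO2; luminescence loss indicates inhibition.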
Pf growth 48h: Primary qHTS for delayed death inhibitors of the malarial parasite plastid, 48 hour incubation; AID 504832, 2011; P. falciparum luciferase growth in erythrocytes, 48 h; Potency, µM (highest dose often 28.7 µM), for inactives: top-dose activity change, negative = inhibition, actives largely listed as inhibitors; 5.9% of 310,000 active
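Luminescence readout; reporter = integrated firefly luciferase in P. falciparum. RBC culture at 2% hematocrit, 0.1% parasitemia final, 37 C/5% CO2; decreased signal taken as growth inhibition.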
HCV inhibitor: qHTS Assay for Inhibitors of Hepatitis C Virus (HCV); Huh7.5.1 HCVcc-Cre infection, luciferase reporter, 44 h; AID 651820, 2012; 3.4% of 340,000 active; Potency, µM (doses to about 41.8 µM), for inactives: at the highest dose activity change, negative = inhibition, actives largely listed as inhibitors
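Reporter virus HCVcc-Cre (~0.5 moi) infects cells exposed to compound; seeding density 1,000 cells/well with 4 h settling beforehand. Luminescence, 15 sec read, taken 44 h post-infection following a 15 min RT substrate incubation.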
AMA1-RON2 inh: qHTS for Inhibitors of AMA1-RON; Towards Development of Antimalarial Drug Lead: Primary Screen; Plasmodium falciparum AMA1 (3D7) - RON2 peptide interaction; AlphaScreen AMA1-biotinylated RON2 peptide binding; Potency, µM (top dose mostly 58.2 µM), for the others: top-dose activity change, negative = inhibition, most hits filed as inhibitors; 0.2% of 360,000 active;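 also: 0% = vehicle wells and -100% = peptide control; nearly all actives have a fitted effect of over 45% in size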
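AMA1 (3D7) with his tag at 25 nM final met compounds first, then biotinylated RON2 peptide at 25 nM; detection used donor plus acceptor beads, 10 µg/mL apiece, read by AlphaScreen after 30 min at room temperature.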
* marks the source's active call; other numbers are inactive results; ? = inconclusive; nt = no result given; [ ] = another dose, or the depositor's remark. Compounds with a hit are over-represented: about 11% of the library has one in this group of screens. Calls follow the shape of the dose curve; as a rule, active = well fitted curve in the direction sought with a large enough effect; inconclusive = small, poorly fitted or top-dose-only effect, or another doubt; inactive = no such curve, though single readings can be large; an effect the other way counts as inactive or inconclusive. Unless noted, % is scaled to controls: 0 for no effect and ±100 for the full control effect; potency is read from the fitted curve at half-maximal effect.

SMILES	Pf growth 96h	Pf growth 48h	HCV inhibitor	AMA1-RON2 inh
COc1cc(/C=C/C(=O)O)cc(S(=O)(=O)NC2CC2)c1OC	23.4%	7.9%	13.5%	-0.9%
COc1ccc(NC(=O)Nc2nc(C)cc(C)n2)c(OC)c1	49.5%	50.9%	?	8.2%
Cc1cc(C)cc(NC(=S)NCC2CCN(C(C)c3ccccc3)C2)c1 (stereo not given)	5.22µM*	?	-19.4%	-8.4%
Cc1cccc(NC(=O)CNC(=O)CN2C(=O)NC3(CCCCC3C)C2=O)c1C (stereo not given)	49.0%	26.2%	6.9%	0.2%
O=C(c1ccccc1)N1CCN(C(=O)C23CC4CC(CC(C4)C2)C3)CC1	43.4%	?	0.9%	-9.6%
CCCCNC(=S)N/N=C/c1ccc(C#N)cc1	9.28µM*	-27.8%	-17.9%	62.1%
Cc1ccc(S(=O)(=O)Nc2ccc(C(=O)Nc3ccncc3)cc2)cc1	10.4µM*	-26.1%	-10.4%	-12.2%
CCCCC1=CC2=C(c3ccco3)C(=O)C(C)(OC(=O)c3ccc(OC)cc3)C(=O)C2=CN1CCCCO (stereo not given)	?	?	-31.1%	-2.4%
COc1ccccc1C(c1nnnn1C(C)(C)C)N1CCCCCC1 (stereo not given)	nt	8.28µM*	1.2%	0.0%
CSc1nc(N2CCOCC2)c2c3c(sc2n1)CCC3	14.5%	?	11.2µM*	0.4%
CCn1ccnc1CNC(=O)c1ccc2oc(C(C)C)nc2c1	0.0%	22.8%	15.0%	4.4%
Cc1ccc(C(=O)NCCN2C3=NC[C@@H](Cc4ccccc4)N3C[C@H]2Cc2ccc(O)cc2)cc1Br	?	9.28µM*	-8.7%	-5.7%
CCO[C@@H]1OC(C(=O)N2CCN(C)CC2)=C[C@H](C(C)(C)C)[C@H]1CCCO	49.1%	37.7%	26.9%	11.4%
CCOc1nc(Nc2ccc(F)cc2)nc(N2CCN(c3ccc(OC)cc3)CC2)n1	?	nt	-19.7%	-1.0%
COc1ccc(CNC(=O)C(=O)NCC2OCCN2S(=O)(=O)c2ccc(OC)cc2)cc1 (stereo not given)	nt	nt	-20.4%	-14.1%
Cc1ccccc1CN(C)C(=O)[C@H](Cc1ccccc1)NC(=O)c1ccco1	8.28µM*	?	-1.6%	-1.9%
CCn1ncc([N+](=O)[O-])c1C(=O)Nc1ccc(C(=O)N2CCCCC2)cc1	-27.1%	-0.7%	-2.3%	18.5%
O=C(NCC1CCCO1)c1cn(Cc2ccccc2)nc1-c1ccc(Cl)cc1 (stereo not given)	-12.7%	?	-11.6%	0.0%
Cc1ccc(Oc2cc([N+](=O)[O-])cc3c2C(=O)Nc2ccccc2O3)cc1	44.3%	?	12.6µM*	-11.5%
CCN(CC)CCN(Cc1cc2cc3c(cc2[nH]c1=O)OCO3)C(=S)NCCCOC	13.1µM*	-6.1%	15.2%	3.0%
O=C(C1=C[C@H](c2ccccc2)C[C@H](OCc2ccc(CO)cc2)O1)N1CCN(Cc2ccc3c(c2)OCO3)CC1	13.1µM*	?	?	-26.7%
CCCCNC(=O)Cn1c(=O)oc2cc(S(=O)(=O)N3CC(C)CC(C)C3)ccc21 (stereo not given)	6.57µM*	nt	-26.3%	2.5%
C[C@@H](C(=O)O)[C@@H]1C[C@@]1(C)[C@@H](NC(=O)OCc1ccccc1)c1ccccc1	-15.2%	32.1%	-7.4%[8.37 µM]	-2.3%
CCC(=O)Oc1ccc(C(=O)Nc2ccc3c(c2)C(=O)N(C2CCCCC2)C3=O)cc1	10.4µM*	nt	?	0.9%
CCN1C(=O)N[C@@H](CCc2ccccc2)[C@@H](C(=O)OC)[C@H]1C	71.0%	49.1%	-14.9%	-1.3%
SMILES	Pf growth 96h	Pf growth 48h	HCV inhibitor	AMA1-RON2 inh
CN1CCN(c2ccc(Cl)cc2NC(=O)c2ccc(S(=O)(=O)N(C)C)cc2)CC1	3.29µM*	nt	11.1%	-4.4%
NC(=S)N=Nc1c(O)n(Cc2ccc(F)cc2)c2ccccc12	?	?	?	56.8%
CN(CC(=O)Nc1cccc(F)c1)CC(=O)Nc1cccc(S(=O)(=O)N2CCCCCC2)c1	-0.1%	?	?	29.7%
Cn1c(=O)n(C)c2cc([N+](=O)[O-])c(N3CCN(CCO)CC3)cc21	?	0.1%	22.5%	7.4%
O=C(O)c1cccc(S(=O)(=O)Nc2ccc(N3CCCCC3)cc2)c1	nt	nt	-6.9%	-1.8%
CCn1cc(CNC(=O)c2ccc(Cl)c([N+](=O)[O-])c2)c(C)n1	14.7µM*	-25.9%	11.0%	3.4%
CCOc1ccc(C(C(=O)NCC2CCCO2)N(C(=O)c2snc(C(N)=O)c2N)c2cccc(F)c2)cc1 (stereo not given)	28.2%	13.1µM*	-25.1%	-8.3%
COc1ccc(N(CC(=O)Nc2ccc(F)c(Cl)c2)S(=O)(=O)c2c(C)noc2C)cc1	?	?	15.1%	4.5%
CCCn1c(=O)c2ccccc2n2c(SCc3nc4ccccc4s3)nnc12	10.4µM*	103.5%	-26.1%	2.4%
Cc1cc(-c2nnc3n2N=C(c2ccccc2)CS3)n[nH]1	?	-3.0%	?	-11.6%
CN1CCN(CCCC(=O)c2ccc(F)cc2)CC1	?	26.1%	5.5%	-6.4%
O=C(C[n+]1ccc2ccccc2c1)c1ccccc1	9.28µM*	?	5.9%	27.3%
COC(=O)c1ccc(CSc2nc3sc4c(c3c(=O)n2C)CCCC4)o1	?	9.8%	-15.9%	-9.3%
Cc1cc(C)cc(NS(=O)(=O)c2cc(C(=O)NCc3ccccn3)ccc2Cl)c1	?	12.2%	22.2%	6.0%
Cc1ncc([N+](=O)[O-])n1CC(C)O (stereo not given)	-9.1%	-2.9%	2.82µM*	10.7%
COc1ccccc1CNC(=O)[C@H](C)N1C(=O)N2CCc3c([nH]c4ccccc34)[C@@]2(C)C1=O	?	-23.3%	?	0.0%
COc1cc(OC)cc(C(=O)NN(CCC#N)C2=NS(=O)(=O)c3ccccc32)c1	7.7%	13.6%	-20.2%	-8.8%
CCN(CC)CCC(C)OC(=O)c1ccc(O)cc1O (stereo not given)	4.4%	-21.8%	15.2%	-1.3%
CCN1C(=O)N(C)[C@@H](c2ccccc2)C(C(=O)OC)=C1C	-23.3%	?	-8.8%	-5.2%
CCOC(=O)c1c(/N=C/N(C)C)sc(/C=N/Nc2ccccc2)c1-c1ccccc1Cl	?	6.57µM*	6.31µM*	-8.9%
CNc1cncc(C(=O)O)c1	30.1%	2.3%	9.7%	10.0%
CCn1c(NCc2cc(Br)ccc2NS(=O)(=O)c2ccc(C)cc2)nc2ccccc21	4.65µM*	?	10µM*	0.9%
CC(=O)c1ccc(N2CCN(C(=O)CCC(=O)Nc3ccc4nc(N5CCN(C)CC5)cc(C)c4c3)CC2)cc1	5.1%	9.28µM*	8.91µM*	-14.4%
CNC1=C(N(C(C)=O)c2ccc(Br)cc2)C(=O)c2ccccc2C1=O	0.0294µM*	0.0415µM*	?	-0.9%
CC1(C)Cc2c(c(-c3ccco3)nc3sc4c(NCCO)ncnc4c23)CO1	?	?	12.6µM*	-3.8%
O=C(NCc1ccccc1OC(F)(F)F)C1CCC(=O)N(C2CC2)C1 (stereo not given)	11.7µM*	21.2%	-3.8%	4.4%
C=CC[n+]1c(-c2ccc(OC)cc2)csc1NNC(=O)Nc1ccccc1	?	nt	11.2µM*	1.7%
Cc1oc(-c2ccc(Cl)cc2)nc1CN1CCCC(C(=O)NC2CC2)C1 (stereo not given)	?	0.0%	?	-3.4%
